hNpr1 antagonist: Natriuretic polypeptide receptor (hNpr1) antagonism - Primary qHTS | Potency, µM (top dose mostly 46.3 µM), for the others: at the highest dose activity change, negative = inhibition, most hits filed as inhibitors | HEK293 hNpr1 GloSensor cGMP, ANP-stimulated luminescence | Atrial natriuretic peptide receptor 1 (Homo sapiens), P16066 | 76,000 tested, 1.6% active; calls by dose curve; also: nearly all actives have a fitted effect of over 60% in size
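HEK293 cells stably expressing human Npr1 and cGMP GloSensor pGS-40F, loaded 2 h with 2% GloSensor reagent, given compound 30 min at room temperature. Luminescence read before and 20 min after 0.1 nM hNppA.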
FLuc inh: Firefly luciferase inhibition profiling of diverse chemical library using quantitative high-throughput screening; purified P. pyralis luciferase, luminescence, biochemical; Potency, µM (titrated, usually from 115 µM), hits mostly inhibitors; 76,000 tested, 2.5% active; Luciferin 4-monooxygenase (Photinus pyralis), P08659; AID 1347043, 2019; also: nearly all actives have a fitted effect of over 65% in size
Target sequence (P08659 whole entry, looked up): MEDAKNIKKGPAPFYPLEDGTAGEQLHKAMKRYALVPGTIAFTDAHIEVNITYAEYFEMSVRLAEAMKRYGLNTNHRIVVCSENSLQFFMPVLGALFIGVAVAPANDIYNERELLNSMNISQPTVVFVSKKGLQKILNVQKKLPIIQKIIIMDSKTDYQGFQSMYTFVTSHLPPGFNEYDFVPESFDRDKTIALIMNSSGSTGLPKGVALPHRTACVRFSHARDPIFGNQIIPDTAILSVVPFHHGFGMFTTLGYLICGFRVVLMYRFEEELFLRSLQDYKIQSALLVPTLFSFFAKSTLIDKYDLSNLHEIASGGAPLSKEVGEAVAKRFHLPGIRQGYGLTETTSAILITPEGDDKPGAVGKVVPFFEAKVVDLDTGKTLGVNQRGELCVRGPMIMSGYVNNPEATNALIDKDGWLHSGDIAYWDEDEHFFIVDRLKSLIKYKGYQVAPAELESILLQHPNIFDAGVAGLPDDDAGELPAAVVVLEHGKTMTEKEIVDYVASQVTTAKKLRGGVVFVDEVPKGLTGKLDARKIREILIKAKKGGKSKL
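Cell-free enzyme assay, 10nM P. pyralis luciferase, luciferin and ATP each at 10uM. Inhibition profiled over a 6-point titration, read as luminescence.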
NIH3T3 tox: Cytotoxic Profiling in NIH 3T3 Cell Line of Diverse Libraries Using Quantitative High-Throughput Screening; NIH 3T3 viability, CellTiter-Glo ATP luminescence, 48-72 h; Potency, µM (doses to about 96.7 µM), for the others: top-dose activity change, negative = cytotoxicity, hits mostly inhibitors; 94,000 tested, 4.3% active; AID 1345082, 2018; also: nearly all actives have a fitted effect of over 55% in size
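Cytotoxicity is measured as loss of cellular ATP: NIH 3T3 cells (400/well) are exposed to compound for 48 or 72 hr at 37 °C, then CellTiter-Glo luminescence is imaged after 10 min at room temperature.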
HEK cytotox: Cytotoxic Profiling in HEK 293 Cell Line of Diverse Libraries Using Quantitative High-Throughput Screening | Potency, µM (doses to about 115 µM), for the others: at the highest dose activity change, negative = cytotoxicity, most hits filed as inhibitors | AID 1345083, 2018 | HEK 293 viability, ATP luminescence (CellTiter-Glo), 48-72 h | 94,000 tested, 6.6% active; also: nearly all actives have a fitted effect of over 60% in size
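ATP-coupled CellTiter-Glo luminescence served as viability read-out, recorded 10 min after reagent addition at room temperature. HEK 293 cells, 250 cells/well, had been incubated with pintool-transferred compound for 48 or 72 hr at 37 degree Celsius.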
Starred values were filed as active, the others as inactive; i = inactive; ? = inconclusive; . = no result given; [ ] = dose if it differs, or a comment. Most compounds without a hit are left out; they make up all but 11% or so of the library. Unless noted, calls follow the shape of the dose curve; as a rule, active = well fitted curve in the direction sought with a large enough effect; inconclusive = small, poorly fitted or top-dose-only effect, or another doubt; inactive = no such curve, though single readings can be large; an effect the other way counts as inactive or inconclusive. % is scaled to controls: 0 for no effect and ±100 for the full control effect; potency is read from the fitted curve at half-maximal effect.

SMILES	hNpr1 antagonist	FLuc inh	NIH3T3 tox	HEK cytotox
CN1C(=O)[C@@H]2C[C@@H](CN2Cc2nccs2)Oc2ccccc21	1%[70.6 µM]	i	-6%[138 µM]	?
Cc1ncccc1-c1nc2cc(C(=O)NCc3cccs3)ccc2o1	.	.	-39%	-4%
Cc1ccc(NC(=O)Cn2c(=O)n(-c3ccccc3)c(=O)c3c2cc(C)n3C)cc1	3%	i	22µM*	40µM*
COC(=O)CCNC(=O)C1CN(S(=O)(=O)c2cccs2)CC12CCCCC2 (centres undefined)	5%	i	i	5%
O=C(NC1CCCN(c2cc(-c3ccc(F)cc3)[nH]n2)C1)c1ccccc1 (centres undefined)	-13%	?	?	?
COc1ccc(F)cc1-c1cccc(C(=O)NCC(=O)NCCc2cccc(F)c2)c1	.	.	?	40µM*
CNC(=O)c1cccc(-c2cnc3[nH]cc(CC(=O)NC4CCC4)c3c2)c1	2%[70.6 µM]	?	40µM*	?
N#Cc1cccc(-c2c(C(=O)NCc3ccccn3)nc3sccn23)c1	.	.	-30%	?
COc1ccc(CN2CCOc3nc(-c4ccc(C(=O)N(C)C)cc4)ncc3C2=O)cc1	-18%[70.6 µM]	?	-11%[138 µM]	?
C#CCNC(=O)C1CCCCN1Cc1ccc(-c2ccsc2)cc1 (centres undefined)	.	.	-39%	40µM*
CCN1c2cc(C(=O)Nc3ccc(OC)c(Cl)c3)ccc2C(=O)N2CCCCCC21 (centres undefined)	-22%	i	?	11µM*
O=C(c1cc2n(n1)CC(c1ccc3c(c1)OCO3)OC2)N1CCCCC1 (centres undefined)	-7%	i	40µM*	35µM*
CC(C)CS(=O)(=O)Nc1ccc([C@H]2OCC(=O)N(Cc3ccc(F)cc3)[C@@H]2CO)cc1	5%	i	-22%	?
COc1ccc(-c2cc(C(=O)Nc3cccc(C(F)(F)F)c3)c3cnn(C)c3n2)cc1	.	.	?	35µM*
CN1C(=O)Cc2cc(C(=O)NC3CCCCC3)ccc21	-1%	i	-14%	-22%
O=C(NC1CCCC1)N1CCCC1C(=O)N1CCCC1c1nc2ccncc2[nH]1 (centres undefined)	.	.	-15%	i
O=C(c1ccc(F)cc1)N1CCC(Cc2nc(-c3cnccn3)no2)CC1	-16%	i	?	?
O=C(CCC[C@H]1NC[C@@H]2CC1CN(Cc1ccccc1)C2)NCCCc1ccccc1	3%	i	?	?
CCCNC(=O)N1CCOC[C@H](Oc2ccccc2)C1	5%[70.6 µM]	i	i	i
COC(=O)N(C)Cc1cccc(N2CCN(C(C)c3ccccc3)CC2)c1 (centres undefined)	.	.	?	45µM*
COc1ccc(CNC(=O)C2CCN(c3nccc(Nc4ccc(C)cc4)n3)CC2)cc1	.	.	28µM*	?
CCNC(=O)N[C@H]1[C@H](O)[C@@H](N2CCC(Cc3ccccc3)CC2)[C@@H]2OC[C@H]1O2	-4%[70.6 µM]	i	-25%[174 µM]	-16%[172 µM]
COc1ccc([S+](=O)([O-])c2nnn3c2nc(N2CCOCC2)c2ccccc23)cc1	.	.	?	-4%
COc1ccc(CN2CCNc3cc(Nc4cccnc4)ncc3C2)cc1O	0%[70.6 µM]	i	?	?
Cc1ccc(C)c(C(O)Cn2ccn3nc(-c4cccs4)cc3c2=O)c1 (centres undefined)	-21%	i	-27%	?
SMILES	hNpr1 antagonist	FLuc inh	NIH3T3 tox	HEK cytotox
O=C(NC1CCN(Cc2cccc(-c3ccc(F)cc3F)c2)CC1)c1ccncc1	.	.	?	32µM*
O=C(Cc1ccc(N(Cc2cccc(F)c2)C(=O)c2ccco2)cc1)NCc1ccco1	0%	i	?	89µM*
CC(C)NC(=O)N1CCN(c2nccc(Nc3ccccc3F)n2)CC1	.	.	?	25µM*
O=C(NCc1nnc2n1CCC2)c1ccc2nc(-c3ccc(F)cc3)cn2c1	-1%	?	3%	i
Cc1noc([C@H]2CCN(Cc3cc(F)cc(F)c3)C[C@H]2NC(=O)C2CC2)n1	1%	i	?	28µM*
CN(C)Cc1cccc(-c2cc3c(ccn3Cc3cccnc3)c(C3=CCOCC3)n2)c1	0%[70.6 µM]	i	?	35µM*
CN(C)CCNc1cc(-c2ccc3ccccc3n2)c2cc[nH]c2n1	-2%	i	?	40µM*
COCCNc1ncc(-c2ccc(F)cc2)c2c1OCC2	1%[70.6 µM]	16µM*	?	?
COc1ccc(Nc2cnc3ccc(-c4ccc(OC)c(OC)c4)nn23)cc1	-1%[70.6 µM]	18µM*	14µM*	?
CC(C)C[C@@H]1N[C@H](C(=O)NCCN(C)C)Cc2c[nH]c3cccc1c23	1%[70.6 µM]	i	56µM*	100µM*
CC(C)=CCN1C[C@H](NC(=O)CCc2cccs2)C[C@H]1C(=O)NC(C)C	4%	i	1%	i
Cc1cccc(NC(=O)Nc2ccc(C)n(CC(=O)NC(C)C)c2=O)c1	-2%	7.1µM*	-24%	?
COc1ccc(-c2cc(C[C@H]3CNCC[C@H]3CC(=O)N3CCN(c4ccccc4OC)CC3)no2)cc1	-20%	i	14µM*	?
CN1CCC(OC2CCN(S(=O)(=O)c3ccc(F)cc3)CC2)CC1	4%	i	-13%	-18%
O=C(NCc1ccc(F)c(F)c1)c1ccc2nnc(C3CCCC3)n2c1	.	.	?	-28%
Cc1ccc(-c2c(C(=O)N3CCN(C)CC3)nc3sccn23)cc1	.	.	-19%	-22%
O=[S+]([O-])(Nc1nncs1)c1ccc2c(c1)OCCN(Cc1ccccc1)C2	.	i	?	-5%[172 µM]
CC(=O)Nc1ccc(S(=O)(=O)N[C@@H]2C=C[C@@H](c3c(C)nn(-c4ccc(C(C)(C)C)cc4)c3C)C2)cc1	-15%	45µM*	?	45µM*
COc1ccc(-c2noc([C@@H]3CCCN3C(=O)COc3cccc(C)c3)n2)cc1	-17%	i	?	?
Cc1ccc(-c2noc([C@@H]3Cc4nc[nH]c4CN3C(=O)CCC(=O)O)n2)cc1	-3%[70.6 µM]	?	-21%[174 µM]	-12%[172 µM]

Bioassay records as filed in PubChem.
